High-throughput results (PubChem)
In the library only some 1.4% were active in any assay of this set; here they are far more common.
RecA splice inh: Mtb RecA intein splicing inhibitors, primary screen, biochemical, fluorescence, HTS; Protein RecA (Mycobacterium tuberculosis (strain ATCC 25618 / H37Rv)), P9WHJ3; cell-free RecA intein splicing; inhibition, % (test concentration not listed); 290,000 tested, 0.75% active; AID 2221, 2009; in the data active = inhibition above about 30%
Target sequence (P9WHJ3 whole entry, looked up, canonical isoform): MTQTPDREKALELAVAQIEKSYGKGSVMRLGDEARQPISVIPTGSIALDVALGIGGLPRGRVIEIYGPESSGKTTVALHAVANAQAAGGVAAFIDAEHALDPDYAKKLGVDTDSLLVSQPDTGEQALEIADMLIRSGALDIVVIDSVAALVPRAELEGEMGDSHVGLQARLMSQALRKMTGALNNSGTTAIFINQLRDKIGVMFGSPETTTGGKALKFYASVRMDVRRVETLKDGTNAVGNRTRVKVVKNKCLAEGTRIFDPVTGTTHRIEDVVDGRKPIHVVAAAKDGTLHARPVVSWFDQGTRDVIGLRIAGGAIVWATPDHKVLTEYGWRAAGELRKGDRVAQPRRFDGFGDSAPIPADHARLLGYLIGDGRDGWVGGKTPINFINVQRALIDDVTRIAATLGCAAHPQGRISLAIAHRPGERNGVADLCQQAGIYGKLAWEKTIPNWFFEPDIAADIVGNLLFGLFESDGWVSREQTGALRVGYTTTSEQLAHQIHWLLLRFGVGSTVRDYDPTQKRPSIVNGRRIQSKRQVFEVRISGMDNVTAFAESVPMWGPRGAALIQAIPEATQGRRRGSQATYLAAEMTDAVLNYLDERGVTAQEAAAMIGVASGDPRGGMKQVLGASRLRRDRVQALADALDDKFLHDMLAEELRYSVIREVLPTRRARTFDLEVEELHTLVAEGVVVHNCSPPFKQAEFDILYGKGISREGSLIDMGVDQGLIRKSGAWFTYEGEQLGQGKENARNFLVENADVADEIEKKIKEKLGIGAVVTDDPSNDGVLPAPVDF
PrPC surface inh: inhibitors of human cell surface prion protein PrPC, primary screen, cell-based, TR-FRET; inhibition, % at 13.8 µM; Major prion protein (Homo sapiens), P04156; AID 720596, 2013; TR-FRET read-out; 370,000 tested, 0.43% active; in the data active = inhibition above about 24%
Mtb hypoxia rep: PubChem AID 1159583. M. tuberculosis hypoxia-regulated fluorescent reporter, fluorescence. 300,000 tested, 0.1% active. fluorescence inhibition, % (test concentration not listed); in the data active = fluorescence inhibition mostly above about 23%, no sharp cut-off; inactive = mostly below about 17%
PrP 5UTR inh: inhibition of PrP 5' UTR reporter expression | cell-based PrP 5' UTR mRNA reporter, plate reader | inhibition, % (concentration not given with the values) | 340,000 tested, 0.35% active | AID 488862, 2010; in the data active = inhibition above about 52%
BJeLR lethal: MLPCN primary cell-based screen for lethality selective to Ras in HRASV12 cells; inhibition, % (concentration not given with the values); 300,000 tested, 0.17% active; BJeLR (HRASV12) viability, CellTiter-Glo ATP luminescence, 48 h; in the data active = inhibition above about 50%
3CLpro inhibitor: SARS-CoV 3CLpro protease inhibitors, primary screen, biochemical, quenched FRET; recombinant SARS-CoV 3CLpro, quenched FRET peptide cleavage; inhibition, % at 6 µM; 290,000 tested, 0.14% active; in the data active = inhibition above about 12%
GFP chromo cs: counter-screen: blocks GFP chromophore formation, dose response, counter-screen, biochemical, fluorescence, homogeneous; shares compounds with RecA splice inh; cell-free GFP chromophore formation; EC50, µM; 2,100 tested, 83% active; AID 434968, 2010; call rule not given here
Numbers stand for hits; – = inactive; ? = inconclusive; · = no result shown.

SMILES | RecA splice inh | PrPC surface inh | Mtb hypoxia rep | PrP 5UTR inh | BJeLR lethal | 3CLpro inhibitor | GFP chromo cs
CCOC(=O)c1ccc(-n2[nH]c(-c3ccccc3)cc2=O)cc1 | 67 | – | – | – | – | – | 3.3
O=c1cc(-c2c(F)c(F)c(F)c(F)c2F)oc2c(F)c(F)c(F)c(F)c12 | 86 | · | · | · | – | – | 13
Cc1ccc(CN=Cc2[nH]c3ccc(Br)c(Cl)c3c2O)cc1 | 75 | – | – | – | – | – | 4.8
O=C1CC(=O)N(c2cccc(C(F)(F)F)c2)C(=O)N1 | – | – | – | – | – | – | ·
C#CCOCCOCCOCCNc1nc(N2CCN(C(=O)C(CCCCN)n3cc(C(N)C(C)CC)nn3)CC2)nc(N2CCN(C(=O)C(C(C)CC)n3cc(C(N)CO)nn3)CC2)n1 (stereo not given) | · | · | – | · | · | · | ·
CCCCCn1c(N)c(C(=O)NCc2cccs2)c2nc3ccccc3nc21 | 82 | – | – | · | – | – | 3.2
Cc1cccc(S(=O)(=O)C(C#N)c2nc3ccccc3nc2N2CCCC2)c1 (stereo not given) | 45 | – | – | – | – | – | –
CCOc1ccc(NC(=O)C(=O)NCc2ccncc2)cc1 | – | – | – | – | – | – | ·
Cc1[nH]nc2c1C1(CCN(C(=O)c3ccccc3)CC1)C(C#N)=C(N)O2 | 79 | – | – | – | – | – | 13
O=C1NC(=Nc2ccccc2)SC1=Cc1cccs1 | · | · | – | · | · | · | ·
O=C(O)c1cccc(NC2=C(n3nnc4ccccc43)C(=O)c3ccccc3C2=O)c1 | 77.9 | – | – | – | – | – | 1.92
Cc1ccsc1C=C1SC(=O)N(CC(=O)N2CCOCC2)C1=O | · | · | – | · | · | · | ·
ON=C1CC(O)Cc2nonc21 (stereo not given) | · | · | – | · | · | · | ·
Cn1c(/N=C/c2c(O)ccc3ccccc23)nc2ccccc21 | 72.8 | – | · | – | · | – | 9.09
C=CCn1c(N)c(C(=O)Nc2cccc(C)c2)c2nc3ccccc3nc21 | 34.4 | – | – | – | – | – | 24.2
CCOC(=O)C1=C(CC)OC(N)=C(C#N)C1c1ccsc1 (stereo not given) | – | – | – | – | – | – | ·
CCN1C(=O)C2C(c3ccc(SC4CCCCC4)c(OC)c3)N3CCCC[C@@]3(C(=O)OC)C2C1=O (stereo not given in full) | · | · | – | · | · | · | ·
O=C1NC(=O)C(=Cc2ccc(Oc3ccc([N+](=O)[O-])cc3)cc2)C(=O)N1 | 68.4 | · | – | – | – | – | –
Cc1ccccc1C=CC(=O)NCC(=O)N1CCC(N(C)C2CCCCC2C)CC1 (stereo not given) | · | · | – | · | · | · | ·
COC(=O)CN1C(=O)C2C(C)C3=C4C(CC(C(=O)OC)=CC(C(=O)OC)C4[C@](C)(NC(=O)c4ccccc4)C3=O)C2C1=O (stereo not given in full) | · | · | – | · | · | · | ·
Cc1cc(=O)n(-c2ccc(C(=O)O)cc2)[nH]1 | 94 | – | – | – | – | – | 2.8
C/C(CC(=O)Nc1cc(C)ccn1)=N\NC(=O)COc1cccc(C)c1 | 94 | · | · | · | – | – | 7
O=[N+]([O-])c1ccc(Oc2ccc(F)cc2)c2ccncc12 | 67.5 | – | · | – | – | – | 32.3
CC(/C=C/c1ccccc1)=NNc1nc2c(c(=O)[nH]c(=O)n2C)n1CCO | · | · | – | · | · | · | ·
CCc1nc(SCC(=O)N2CCN(c3ccccc3)CC2)c2oc3ccccc3c2n1 | 32 | – | – | – | – | – | –
SMILES | RecA splice inh | PrPC surface inh | Mtb hypoxia rep | PrP 5UTR inh | BJeLR lethal | 3CLpro inhibitor | GFP chromo cs
COc1ccc(C(=O)c2c(C(F)(F)F)oc3c2C(=O)c2ccccc2C3=O)cc1OC | 66.8 | – | · | – | – | – | 11.4
CCCCNC(=O)c1c(N)n(Cc2ccc3c(c2)OCO3)c2nc3ccccc3nc12 | 68 | – | – | – | – | – | –
CC1CN(C(C)CO)C(=O)c2cc(NC(=O)Nc3ccc4c(c3)OCO4)ccc2OC1CN(C)S(C)(=O)=O (stereo not given) | · | · | – | · | · | · | ·
NC(=NOC(=O)C=Cc1ccccc1)c1ccccn1 | · | · | – | · | · | · | ·
COC1=C(Nc2ccc(O)cc2)C(=O)c2ccccc2C1=O | 57.9 | – | – | – | – | – | 13.1
CCc1ccccc1OCC(O)CNC1CCCc2ccccc21 (stereo not given) | · | · | – | · | · | · | ·
CC(CCc1ccccc1)NC(=O)COC(=O)c1cc(NS(=O)(=O)c2ccc(Cl)c([N+](=O)[O-])c2)ccc1O (stereo not given) | 37.5 | – | – | – | – | – | –
Cc1[nH]nc2c1C(c1ccoc1)C(C#N)=C(N)O2 (stereo not given) | 83.6 | – | – | – | – | – | 17.9
CS(=O)(=O)c1ccc(C(=O)NNC(=O)c2cc(-c3ccccc3)n[nH]2)cc1 | · | – | · | – | · | · | ·
Cc1nnc2n(-c3ccccc3)c(=O)c3c4c(sc3n12)CCCC4 | · | – | – | – | – | – | ·
Oc1ccc2c3c1OC1C(O)CC[C@@]4(O)C(C2)N(CC2CCC2)CC[C@]314 (stereo not given in full) | · | · | – | · | · | · | ·
O=C(CCS(=O)NCc1ccccc1)NCc1ccccc1 (stereo not given) | 59 | · | · | · | – | – | –
O=[N+]([O-])c1ccc(O)c2ncccc12 | 43.3 | – | · | – | – | – | 25
Cc1[nH]nc2c1C1(CCN(C(=O)OCc3ccccc3)CC1)C(C#N)=C(N)O2 | 80 | – | · | – | – | – | 30
Cc1ccc(N2C(=O)C(Cl)=C(N3CCOCC3)C2=O)cc1Cl | 73.8 | – | – | – | – | – | ?
CC(CCc1ccccc1)=NNC(=O)c1ccc(CN2CCOCC2)cc1 | · | · | – | · | · | · | ·
CCCN1CCCCC1C(=O)Nc1c(C)cccc1C (stereo not given) | · | · | – | · | · | · | ·
CCOC(=O)Cc1[nH]nc2c1C(Cc1ccccc1)C(C#N)=C(N)O2 (stereo not given) | – | – | – | – | – | – | ·
COc1ccc(C(=O)Nc2c(O)ccc3ccccc23)cc1 | – | – | – | – | – | · | ·
O=C1C(Cl)=C(Nc2ccc(O)cc2)C(=O)c2ccccc21 | 94.5 | – | – | – | – | – | 2.5
COc1ccc(NC(=O)CCSc2ccc(C)cc2)cc1 | – | – | – | – | – | – | ·
CN1C(=O)C2C(C=Cc3ccccc3)N3C(=O)CN(CCO)C(=O)[C@@]3(C)C2C1=O (stereo not given in full) | · | · | – | · | · | · | ·
CCOC(=O)C1=C(c2ccccc2)NC(N)=NC1c1ccc(OCc2ccc(Cl)cc2)c(OC)c1 (stereo not given) | 49.2 | – | – | – | – | – | –
COCc1[nH]nc2c1C(c1sccc1C)C(C#N)=C(N)O2 (stereo not given) | – | – | – | – | – | – | ·
COC(=O)c1ccccc1NC(=S)NC(=O)c1ccc(C)cc1 | 36 | – | – | – | – | – | 0.49
CC(NC(=O)c1nc[nH]c1C(=O)NC(CCCCNC(=O)OC(C)(C)C)C(=O)OC(C)(C)C)C(=O)OC(C)(C)C (stereo not given) | · | · | – | · | · | · | ·
Cc1ccc(-c2ccc(/C=N/N=C3/NC(=O)C(CC(=O)O)S3)o2)c([N+](=O)[O-])c1 (stereo not given) | 48 | – | · | – | – | – | 34
